GSH bead fluor: GSH bead compound fluorescence profile; GSH beads flow cytometry, compound fluorescence 488/530 nm; hits give high values; fluorescence (KMESF) at 10 µM; actives 0.25% (n = 190,000); in the data active = fluorescence above about 89;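 also: glutathione beads carrying GST-tagged Bcl family fusion proteins plus one bare bead set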
RGS8-Gao reg: modulates binding of RGS8 to human Galphao. response (percent of control binding), % at 10 µM. actives 0.34% (n = 220,000). AID 1423. multiplexed bead flow cytometry; actives lie on both sides. P09471; in the data active = response below about 60% or above about 140%; inactive = in between;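 also: Galphao activated as the GDP aluminium fluoride complex binding bead-coupled RGS8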
Target sequence (P09471 whole entry, looked up): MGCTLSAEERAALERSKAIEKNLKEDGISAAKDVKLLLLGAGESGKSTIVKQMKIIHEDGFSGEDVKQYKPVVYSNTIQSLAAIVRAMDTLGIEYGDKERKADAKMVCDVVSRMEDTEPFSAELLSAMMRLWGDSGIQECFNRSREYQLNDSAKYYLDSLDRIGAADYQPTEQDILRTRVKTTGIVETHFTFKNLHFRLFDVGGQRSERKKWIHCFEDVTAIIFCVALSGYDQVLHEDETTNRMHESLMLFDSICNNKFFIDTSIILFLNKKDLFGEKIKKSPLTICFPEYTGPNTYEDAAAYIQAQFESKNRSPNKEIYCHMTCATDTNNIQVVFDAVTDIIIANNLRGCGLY
Avidin bead fluor: compound fluoresces at 488/530 nm on avidin beads | actives 0.38% (n = 220,000) | AID 1775 | fluorescence (KMESF) at 10 µM | compound fluorescence 488/530 nm, flow cytometry; hits give high values; in the data active = fluorescence above about 47
RGS7-Gao: human RGS7-Galphao interaction regulation; binding response (% of control), % at 10 µM; actives 0.35% (n = 220,000); P09471; Multiplexed bead flow cytometry, RGS7-Galphao binding; actives lie on both sides; AID 1439; in the data active = binding response below about 49% or above about 150%; inconclusive = no clear call, values can overlap the other calls; inactive = in between;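 also: fluorescent Galphao held in activated GDP-AlF4 state binding bead-coupled RGS7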
RGS16-Gao: regulators of human RGS16-Galphao interaction; O15492+P09471; actives 0.38% (n = 220,000); binding response (% of control), % at 10 µM; bead-based flow cytometry RGS16-Galphao binding, fluorescence; actives lie on both sides;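 also: Galphao activated by GDP with aluminum fluoride before binding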
RGS4-Gao reg: human RGS4-Galphao interaction regulation | P09471 | Multiplexed bead flow cytometry, RGS4-Galphao binding; actives lie on both sides | binding response (% of control), % at 10 µM | actives 0.33% (n = 220,000) | AID 1415; in the data active = binding response below about 49% or above about 150%; inactive = in between;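 also: fluorescent Galphao activated with aluminum fluoride binding bead-coupled RGS4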
RGS-Gao: RGS4-Galphao interaction regulator (human); shares compounds with RGS16-Gao; RGS4–Galpha-o binding response, % at 10 µM; actives 99% (n = 1,600); multiplexed bead flow cytometry, RGS–Galpha-o binding;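 also: fluorescently labeled Galpha-o bound to GDP with aluminium fluoride binding biotinylated RGS beads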
Biotin-avidin: interferes with biotinylated probe binding to avidin beads; shares compounds with RGS16-Gao; streptavidin beads, fluorescein-biotin binding, flow cytometry; inhibition, % at 10 µM; 1,700 tested, under 10 active; AID 1783;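 active = inhibition above 50%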;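 also: median green fluorescence of gated singlet beads compared with DMSO control wells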
RGS8-Gao single: RGS8-Galphao interaction regulation, single point confirmation | shares compounds with RGS16-Gao | bead-based flow cytometry RGS8-Galphao binding, fluorescence; actives lie on both sides | binding response (% of control), % at 10 µM | actives 3% (n = 1,700) | AID 1836; in the data active = binding response below about 72% or above about 130%; inactive = in between;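 also: Galphao activated as GDP AlF4 complex before binding bead RGS8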
RGS7-Gao single: confirmation of regulators of human RGS7-Galphao interaction; actives 7.8% (n = 1,700); shares compounds with RGS16-Gao; response (percent of control binding), % at 10 µM; bead-based flow cytometry RGS7-Galphao binding; actives lie on both sides; in the data active = response below about 75% or above about 130%; inactive = in between;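 also: fluorescent Galphao activated with GDP and aluminum fluoride binding bead-coupled RGS7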
RGS16-Gao single: confirmation of regulators of human RGS16-Galphao interaction. shares compounds with RGS16-Gao. bead-based flow cytometry, RGS16-Galphao binding; actives lie on both sides. response (% of control binding), % at 10 µM. actives 4% (n = 1,700). AID 1838; in the data active = response below about 74% or above about 130%; inactive = in between;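 also: Galphao activated as the GDP aluminium fluoride complex binding bead-coupled RGS16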
RGS4-Gao single: confirmation of regulators of human RGS4-Galphao interaction | AID 1840 | binding response (% of control), % at 10 µM | actives 4% (n = 1,700) | shares compounds with RGS16-Gao | RGS4-Galphao binding, multiplexed bead flow cytometry; actives lie on both sides; in the data active = binding response below about 74% or above about 130%; inactive = in between
RGS19-Gao conf: RGS19-Galphao interaction regulation, single point confirmation; shares compounds with RGS16-Gao; bead-based flow cytometry RGS19-Galphao binding; actives lie on both sides; response (percent of control binding), % at 10 µM; actives 5% (n = 1,700); in the data active = response below about 50% or above about 160%; inactive = in between
Target sequence (P09471 whole entry, looked up): as above
Target sequence (P49795 whole entry, looked up): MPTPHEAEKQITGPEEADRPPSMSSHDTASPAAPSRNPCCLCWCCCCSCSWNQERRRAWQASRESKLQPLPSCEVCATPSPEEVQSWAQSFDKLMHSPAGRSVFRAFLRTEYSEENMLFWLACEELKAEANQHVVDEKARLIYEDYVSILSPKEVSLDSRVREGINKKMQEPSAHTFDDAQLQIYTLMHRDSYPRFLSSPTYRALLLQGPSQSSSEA
Large screens that a line does not name were inactive (follow-up assays come after a bar, where shown); [ ] = remark or other dose. This is a sample that favours compounds with a hit; in the whole collection about 1.2% have one here. Unless noted, no rule for the calls is given here.

c1ccc(SSc2ccccc2)cc1	RGS16-Gao -4.9 | RGS-Gao 100.4
CNC(=O)c1ccsc1NC(=O)c1coc2ccccc2c1=O	RGS8-Gao reg 12, RGS7-Gao -6.6, RGS16-Gao 1.6, RGS4-Gao reg 9.9 | Biotin-avidin inactive | RGS8-Gao single inactive | RGS7-Gao single inactive | RGS16-Gao single inactive | RGS4-Gao single inactive | RGS19-Gao conf inactive
CC(=O)OCCCNc1cc(Sc2nc3ccccc3s2)c2nonc2c1[N+](=O)[O-]	RGS8-Gao reg 50.8, RGS16-Gao 8.5 | RGS-Gao 82.5 | Biotin-avidin inactive | RGS8-Gao single inactive | RGS7-Gao single inactive | RGS16-Gao single inactive | RGS4-Gao single inactive | RGS19-Gao conf 26.2
CC(C)CCN1CCN(Cc2nc3c(s2)CCCC3)CC1CCO (stereo not given)	RGS8-Gao reg 38, RGS7-Gao 27, RGS4-Gao reg 40 | Biotin-avidin inactive | RGS8-Gao single inactive | RGS7-Gao single inactive | RGS16-Gao single inactive | RGS4-Gao single inactive | RGS19-Gao conf inactive
CCOC(=O)c1ccc[n+](C(C)C(=O)c2ccc(-c3ccccc3)cc2)c1 (stereo not given)	none
O=c1[nH]c(CN2CCOCC2)nc2ccccc12	none
CCCc1cc(-c2nc(-c3ccc(Br)cc3)cs2)ccn1	RGS16-Gao -6.4 | RGS-Gao 82.7 | Biotin-avidin inactive | RGS8-Gao single inactive | RGS7-Gao single inactive | RGS16-Gao single inactive | RGS4-Gao single inactive | RGS19-Gao conf inactive
NC(=O)[C@@H]1CCNc2c(I)cc([N+](=O)[O-])cc2C(=O)N[C@@H](CCC(=O)O)C(=O)N[C@@H](CO)C(=O)N1	RGS16-Gao 404[activator] | RGS-Gao 108
Cn1ccnc1C(=O)c1cc(SCC(=O)NCc2ccccc2)nc2ccccc12	none
Cc1ccc(NC(=O)c2c(Cl)nc3ccccn23)cc1	RGS7-Gao inconclusive
Cc1ccc2[nH]c(=O)c(CN(CC3CCCO3)C(=S)Nc3ccccc3)cc2c1 (stereo not given)	none
CCC(C)(C)NC(=O)C1CCN(S(=O)(=O)c2cccs2)CC1	Avidin bead fluor 80, RGS7-Gao 424[activator], RGS16-Gao 364[activator], RGS4-Gao reg 465[activator] | Biotin-avidin inactive | RGS8-Gao single inactive | RGS7-Gao single inactive | RGS16-Gao single inactive | RGS4-Gao single inactive | RGS19-Gao conf inactive
COc1ccc(-c2cc(C(F)(F)F)c(C#N)c(SCC(=O)Nc3ccccc3C#N)n2)cc1	Avidin bead fluor 49, RGS7-Gao 153[activator], RGS4-Gao reg 256[activator] | Biotin-avidin inactive | RGS8-Gao single inactive | RGS7-Gao single inactive | RGS16-Gao single inactive | RGS4-Gao single inactive | RGS19-Gao conf inactive
O=C(CNC(=O)/C(=C\c1ccccc1)NC(=O)c1ccc(Br)cc1)OCc1ccccc1	none
O=C(NCc1ccc2c(c1)OCO2)c1c[nH]c2ccc(S(=O)(=O)N3CCOCC3)cc2c1=O	none
NC(=O)c1ccc(F)cc1	RGS8-Gao reg 15, RGS7-Gao 18, RGS16-Gao 12, RGS4-Gao reg 24 | Biotin-avidin inactive | RGS8-Gao single inactive | RGS7-Gao single inactive | RGS16-Gao single inactive | RGS4-Gao single inactive | RGS19-Gao conf inactive
CC1(C)CC(=O)C(C=NCC(N)=O)=C(O)C1	RGS8-Gao reg 146[activator] | RGS-Gao 147
COCCNc1c(-c2cc3ccc(C)c(C)c3[nH]c2=O)nc2ccccn12	none
COc1ccc(N2CCN(C(CNC(C)=O)c3ccco3)CC2)cc1 (stereo not given)	none
NC(=S)N/N=C/c1ncc(C(F)(F)F)cc1Cl	RGS7-Gao inconclusive (no result: GSH bead fluor)
COc1ccc(-n2nc(C(=O)NCC(=O)Nc3ccccn3)c3ccccc3c2=O)cc1Cl	RGS4-Gao reg 167[activator] | Biotin-avidin inactive | RGS8-Gao single inactive | RGS7-Gao single inactive | RGS16-Gao single inactive | RGS4-Gao single inactive | RGS19-Gao conf inactive
CC(=O)Nc1ccc(S(=O)(=O)N2CCN(Cc3cccs3)CC2)cc1	none
COc1ccc(NC(=O)CC(=O)Nc2ccc(OC)cc2OC)c(OC)c1	Avidin bead fluor 79, RGS7-Gao 174[activator] | RGS-Gao 114 | Biotin-avidin inactive | RGS8-Gao single inactive | RGS7-Gao single inactive | RGS16-Gao single inactive | RGS4-Gao single inactive | RGS19-Gao conf inactive
Cc1nc2c(-c3ccc(F)cc3)cnn2c2c1CCC2	none
O=C(Cc1cccs1)Nc1cccc(C(=O)Nc2ccc(C(=O)O)cc2)c1	none
COc1ccc(-c2c(C)[nH]n3c(=O)c(Cc4ccccc4)c(C)nc23)cc1	none
C=CCN(CC(=O)NCc1ccccc1)C(=O)c1csnn1	none (no result: RGS8-Gao reg, Avidin bead fluor, RGS7-Gao, RGS16-Gao, RGS4-Gao reg) | Biotin-avidin inactive | RGS8-Gao single inactive | RGS7-Gao single inactive | RGS16-Gao single inactive | RGS4-Gao single inactive | RGS19-Gao conf inactive
Cc1ccc(OCC(=O)NNC(=O)C(=O)N2CCCC2)c(C)c1	RGS16-Gao 243.7[activator] | RGS-Gao 118.0 | Biotin-avidin inactive | RGS8-Gao single inactive | RGS7-Gao single inactive | RGS16-Gao single inactive | RGS4-Gao single inactive | RGS19-Gao conf inactive
O=C(C1CCN(S(=O)(=O)c2cccc3cccnc23)CC1)N1CCN(C2CCCCC2)CC1	none
O=C(Oc1ccc(Br)cc1)c1cncc(Br)c1	Avidin bead fluor 89, RGS7-Gao 159[activator], RGS4-Gao reg 171[activator] | Biotin-avidin inactive | RGS8-Gao single inactive | RGS7-Gao single inactive | RGS16-Gao single inactive | RGS4-Gao single inactive | RGS19-Gao conf inactive
Cc1ccc(OCC(=O)N2CCc3ccccc32)cc1	none
CCc1cc2c(=O)[nH]c(COC)nc2s1	none

Screens from PubChem BioAssay.
